The source holds several records for some structures; these can differ, active in one and inactive in another. Activity calls are given as the source filed them. How the source made its calls: active means hit-call score of the fitted dose curve at least 0.9, where 1 is the maximum; inactive means score below 0.9.
What follows are compounds tested on Interleukin-8 (IL8), CXCL8 (gene 3576) (assay: BSK_IMphg_IL8: BioMAP Diversity Plus: IMphg Assay for Interleukin-8 (IL8) Biomarker Activity (AID 2284277)). Details: primary human endothelial cells with macrophages.
Procedure, shortened: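 Co-culture of human venular endothelial cells and macrophages exposed to chemicals for 24 h; IL-8 quantified by ELISA and compared against the DMSO baseline, with SRB total-protein staining in parallel cultures for cytotoxicity.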

SMILES	outcome	AC50
FC(F)C(F)(F)COCC1CO1 (stereo unspecified)	inactive	
FC(F)(F)C(F)(F)C(F)(F)C(F)(F)C(F)(F)C(F)(F)I	inactive	
FC(F)(F)COC(OCC(F)(F)F)OCC(F)(F)F	inactive	
OCCC(F)(F)C(F)(F)C(F)(F)C(F)(F)F	inactive	
C[Si](C)(C)C(F)(F)C(F)(F)C(F)(F)F	inactive	
FC(F)=C(F)C(F)(F)C(F)(F)C(F)(F)C(F)(F)C(F)(F)C(F)(F)F	inactive	
O=S(=O)(O)CCC(F)(F)C(F)(F)C(F)(F)C(F)(F)C(F)(F)C(F)(F)F	inactive	
NCC(F)(F)C(F)(F)C(F)(F)C(F)(F)F	inactive	
OC(O)(C(F)C(O)(O)C(F)(F)F)C(F)(F)F	inactive	50.1 µM (active)
O=C(Cl)C(F)(F)C(F)(F)C(F)(F)C(=O)Cl	inactive	
